Assay [1] is described as follows: Primary qHTS for inhibitors of nuclear receptor binding SET domain protein 2 (NSD2) in an isogenic RCH-ACV NSD2 p.E1099K mutant (9B) (AID 1645876). Note: nearly all actives have a fitted effect of over 70% in size. Note: potency is the fitted concentration of half-maximal effect. On the technique in general: In qHTS, concentration-response curves come from the screen itself.
Assay [2] is described as follows: Primary qHTS for inhibitors of nuclear receptor binding SET domain protein 2 (NSD2) in an RCH-ACV wild type WT cells (2C) (AID 1645877). Note: nearly all actives have a fitted effect of over 70% in size. Note: potency is the fitted concentration of half-maximal effect.
Assay [3] can be described thus: NCATS anti-infectives library activity on HEK293 viability as a counter-qHTS vs the C. elegans viability qHTS (AID 1745854).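 Note: HEK293 cells exposed to compounds for 24 hr before the viability read.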 An outline of the steps: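 Counter-screen for cytotoxicity: HEK293, 24 hr, 37C, compounds up to 41.7 uM final (a dilution series, 1:5). Readout CellTiter-Glo luminescence, 10 min RT. Digitonin control, 83.3 uM final.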
For assay [4], the target named is Phospholipid hydroperoxide glutathione peroxidase GPX4 (Homo sapiens) (UniProt P36969). In words: Primary qHTS Assay for Inhibitors of Recombinant Selenoprotein Glutathione Peroxidase 4 (GPX4) (AID 1845192). Note: nearly all actives have a fitted effect of over 65% in size. An outline of the steps: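 qHTS, GR-coupled: GPX4 200 nM + cpd 30 min RT → GSH 1 mM, NADPH 0.5 mM, GR 100 nM → CHP 0.5 mM start; fluor 340/450 at t0 and t15 min; no-enzyme wells as control.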
Chain of Phospholipid hydroperoxide glutathione peroxidase GPX4 (Homo sapiens) (P36969 whole entry, looked up): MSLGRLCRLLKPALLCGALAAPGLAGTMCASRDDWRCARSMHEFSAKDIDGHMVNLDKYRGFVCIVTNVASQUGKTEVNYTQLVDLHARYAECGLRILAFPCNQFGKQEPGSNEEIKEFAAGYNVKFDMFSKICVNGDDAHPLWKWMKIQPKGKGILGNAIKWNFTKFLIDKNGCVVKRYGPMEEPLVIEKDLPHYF

The target in assay [5] is Glutathione peroxidase 1 (Homo sapiens) (UniProt P07203). In words: Primary qHTS Assay for Inhibitors of Recombinant Selenoprotein Glutathione Peroxidase 1 (GPX1) (AID 1845191). Note: nearly all actives have a fitted effect of over 65% in size. An outline of the steps:
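GPX1 10 nM, GR 100 nM, GSH 1 mM, NADPH 0.5 mM, CHP 0.5 mM (final). 30-min cpd preincubation, RT. Ex340/Em450 read t=0, t=15 min.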

Assay [6] concerns the target Luciferin 4-monooxygenase (Photinus pyralis) (UniProt P08659). In words: Primary firefly luciferase (FLuc) qHTS assay for identification of artifact compounds. (AID 1845220). Note: nearly all actives have a fitted effect of over 60% in size. The conditions noted are these: outcome: dose series up to 54.1 µM. An outline of the steps:
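qHTS, 15 min compound preincubation with substrate (10 uM luciferin, 10 uM ATP) at RT, then 10 nM FLuc; 5 min; luminescence; % inhibition vs no-enzyme/DMSO controls, 4-parameter Hill fit.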

Assay [7] is described as follows: Primary fluorescence-based thiol-reactive (MSTI) qHTS assay for identification of artifact compounds. (AID 1845221).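 Note: series mostly up to about 54 µM; thiol-reactive compounds lower the probe fluorescence signal; nearly all actives have a fitted effect of over 65% in size.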 An outline of the steps:
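qHTS titration of compound; 4 uM MSTI, PBS pH 7.4, 2% DMSO; 1 h RT, dark; fluorescence 525/598 nm; normalized to Acetyl-MSTI and MSTI; 4-parameter Hill fit.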

A short description of assay [8]: HepG2 viability counterscreen (readout 2: ATP content) against the NCATS DSHEA and TCM libraries (AID 1794840).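 Note: HepG2 cells exposed to substances for about 24 h.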 An outline of the steps:
(§1)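 HepG2 cells (1,000 cells/well) attached ~4 h, then treated ~24 h at 37C with substances. Protease activity read by GF-AFC (25 uM final, 30 min, Ex/Em 380/510 nm); ATP content then by CellTiter-Glo luminescence.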
Background: A counterscreen serves to expose hits that act by an unwanted route or on another target.

Assay [9] can be described thus: HepG2 viability counterscreen (readout 1: protease activity) against the NCATS DSHEA and TCM libraries (AID 1794841).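 Note: cells exposed to compounds for about 24 h before the protease read.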 An outline of the steps: as §1
A short description of assay [10]: Viability counterscreen for antagonist of constitutive androstane receptor (CAR) against the NCATS DSHEA and TCM libraries (AID 1794837).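 Note: compound exposure lasted 24 h before viability reading.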 An outline of the steps:
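HepG2-CYP2B6-hCAR cells (2,500/well) were allowed to attach for 5 h, then exposed to compounds with 48 uM CITCO for 24 h at 37C. Viability was read by CellTiter-Fluor fluorescence after 1 h.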

The nature of assay [11]: Viability counterscreen for agonist of constitutive androstane receptor (CAR) against the NCATS DSHEA and TCM libraries (AID 1794838). An outline of the steps:
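HepG2-CYP2B6-hCAR cells (2,500/well) attached 5 h, then got compounds plus 0.75 uM PK11195 final. After 24 h at 37C, viability read by CellTiter-Fluor fluorescence (Ex/Em 405/540 nm).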

For assay [12], the target named is Nuclear receptor subfamily 1 group I member 3 (Homo sapiens) (UniProt Q14994). In words: Primary qHTS for agonist of constitutive androstane receptor (CAR) against the NCATS DSHEA and TCM libraries (AID 1794839).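 Note: HepG2 cells expressing human CAR with a CYP2B6 reporter plus PK11195 antagonist.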 An outline of the steps:
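HepG2-CYP2B6-hCAR cells (2,500/well) were attached for 5 h, then treated for 24 h at 37 °C with compounds plus 0.75 µM PK11195. Luciferase luminescence (ONE-Glo) was read, with CellTiter-Fluor viability (Ex/Em 405/540 nm).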

Results on 33 molecules are retold here after PubChem BioAssay (NCATS).

Values joined by “and” are separate entries in the source; they are usually repeats but may differ in a detail not shown here. Equal values may be shown once. Results filed as inconclusive are left out. Active and inactive are the calls of the source. Calls come from the whole dose curve; as a rule, active = well fitted curve in the direction sought with a large enough effect; inconclusive = small, poorly fitted or top-dose-only effect, or another doubt; inactive = no such curve, though single readings can be large; an effect the other way counts as inactive or inconclusive.

Chain of Glutathione peroxidase 1 (Homo sapiens) (P07203 whole entry, looked up): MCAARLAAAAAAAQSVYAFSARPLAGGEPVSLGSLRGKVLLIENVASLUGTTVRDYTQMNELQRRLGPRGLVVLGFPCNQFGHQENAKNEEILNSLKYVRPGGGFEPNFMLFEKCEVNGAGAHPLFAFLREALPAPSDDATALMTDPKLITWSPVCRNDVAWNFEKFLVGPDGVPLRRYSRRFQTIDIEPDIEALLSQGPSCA
Chain of Nuclear receptor subfamily 1 group I member 3 (Homo sapiens) (Q14994 whole entry, looked up): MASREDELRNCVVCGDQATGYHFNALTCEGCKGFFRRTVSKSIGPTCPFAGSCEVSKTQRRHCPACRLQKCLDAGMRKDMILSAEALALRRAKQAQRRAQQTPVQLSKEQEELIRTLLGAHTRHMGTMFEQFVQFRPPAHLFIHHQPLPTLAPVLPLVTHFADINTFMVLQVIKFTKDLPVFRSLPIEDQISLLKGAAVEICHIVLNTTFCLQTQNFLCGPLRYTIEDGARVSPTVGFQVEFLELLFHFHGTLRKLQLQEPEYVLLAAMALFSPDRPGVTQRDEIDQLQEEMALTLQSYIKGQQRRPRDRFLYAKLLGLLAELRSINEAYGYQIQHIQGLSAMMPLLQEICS

In the case of `Cc1cccc(C)c1NC(=O)c1ccccc1C(=O)O`, the Potency result in [1] and in assay [2] was “inactive” each time.
For the molecule `CC(=O)O[C@]1(C(C)=O)CC[C@H]2[C@@H]3C=C(C)C4=CC(=O)CC[C@]4(C)[C@H]3CC[C@@]21C`, the Potency result in [1], in [2] and in assay [4] was “inactive” each time. For the same molecule, in assay [3], the molecule was called inactive.
Take `CC(=O)N[C@@H](CCC(=O)O)C(=O)O`: the Potency result in assay [1] and in assay [2] was “inactive” each time.
Consider `CN(C)C(=O)Nc1ccc(Cl)c(Cl)c1`, for which the Potency result in assay [1] and in assay [2] was “inactive” throughout.
Turning to `CC(C)(C)CC(C)(C)c1ccc(O)c(-n2nc3ccccc3n2)c1`, the Potency entry in assay [1] and in [2] was “inactive” in each case.
Regarding `CC(C)NCC(O)c1ccc2ccccc2c1` (stereo not drawn), the Potency entry in assay [1] and in [2] was “inactive” each time.
Take `Nc1nc(N)c(-c2ccccc2)s1`: the Potency result in [1] and in [2] was “inactive” in each case.
For `CCCCCCCCNC(C)C(O)c1ccc(SC(C)C)cc1` (stereo not drawn), the Potency is 10.6 µM (active) in assay [1] and 7.5 µM (active) in assay [2].
With `CCN(CC)CCNC(=O)COc1ccc(OC)cc1`, the Potency entry in assay [1] and in assay [2] was “inactive” each time.
Take `O=C(NCCc1c[nH]c2ccccc12)c1cccnc1`: the Potency entry in assay [1] and in assay [2] was “inactive” throughout.
On to `CCCCCCCCCCCCCC[N+](C)(C)Cc1ccccc1`, for which the Potency is 0.335 µM (active) in [1] and 0.237 µM (active) in [2].
On the same counts, the results for `COc1cc(C(=O)N2CCCCCCC2)cc(OC)c1OC` are “inactive” and “inactive”.
The like results for `CN1CCN(c2cc3c(cc2F)c(=O)c(C(=O)O)cn3-c2ccc(F)cc2)CC1` were, in that order, 11.9 µM (active) and 7.5 µM (active).
In the case of `FC1(F)C(F)(F)C(F)(F)C2(F)C(F)(F)C(F)(F)C(F)(F)C(F)(F)C2(F)C1(F)F` (stereo not drawn), the Potency result in assay [1] and in [2] was “inactive” each time.
Consider `O=C(O)c1ccc(S(=O)(=O)N(Cl)Cl)cc1`, for which the Potency result in [1] and in assay [2] was “inactive” in each case.
`CCN(CC)CCNC(=O)c1cc(Br)c(N)cc1OC`: the Potency result in assay [1] and in assay [2] was “inactive” in each case.
In the case of `Cc1ccc(S(=O)(=O)NC(=O)NC2CCCC2)cc1`, the Potency entry in [1] and in assay [2] was “inactive” throughout.
In the case of `O=C(CCCN1CC=C(n2c(=O)[nH]c3ccccc32)CC1)c1ccc(F)cc1`, the Potency entry in assay [1], in [2], in [5] and in [4] was “inactive” throughout. Moreover, the result in assay [6] and in assay [7] was inactive.
Take `CC(C)(C)NC[C@H](O)COc1cccc2c1CCCC2=O`: the Potency result in assay [1], in assay [2] and in [4] was “inactive” each time.
In the case of `Nc1nc(Cl)nc2c1ncn2[C@@H]1O[C@H](CO)[C@@H](O)[C@@H]1F`, the Potency in [1] was 10.6 nM (active) and 52.5 nM (active); in assay [2], 8.4 nM (active) and 37.2 nM (active). Also, the Potency entry in [5] and in assay [4] was “inactive” each time.
Consider `CCC(Cc1c(I)cc(I)c(N)c1I)C(=O)O` (stereo not drawn), for which the Potency entry in assay [1], in assay [2], in [5] and in [4] was “inactive” each time.
As to `C#C[C@]1(O)CC[C@H]2[C@@H]3CCc4cc(OC)ccc4[C@H]3CC[C@@]21C`, the Potency entry in assay [1], in assay [2], in assay [5] and in assay [4] was “inactive” throughout.
With `CCCCN1C[C@H](O)[C@@H](O)[C@H](O)[C@H]1CO`, the Potency entry in assay [1], in assay [2], in assay [5] and in assay [4] was “inactive” each time.
For the molecule `OC1C(O)C(O)C(O)C(O)C1O` (stereo not drawn), the Potency entry in assay [1] and in assay [2] was “inactive” in each case. For the same molecule, the call in [8] and in [9] was inactive.
For the molecule `Cc1c(-c2ccccc2)oc2c(C(=O)OCCN3CCCCC3)cccc2c1=O`, the Potency result in assay [1], in assay [2], in assay [5] and in assay [4] was “inactive” each time.
As to `Nc1ccc(C(=O)NCC(=O)O)cc1`, the Potency result in assay [1], in assay [2], in assay [5] and in assay [4] was “inactive” in each case.
Take `C#C[C@]1(O)CC[C@H]2[C@@H]3[C@H](C)CC4=C(CCC(=O)C4)[C@H]3CC[C@@]21C`: the Potency is 23.7 µM (active) in assay [1] and 21.1 µM (active) in assay [2]. The Potency result in assay [5] and in [4] was “inactive” throughout.
Regarding `CCCCC(CC)COC(=O)c1ccc(N(C)C)cc1` (stereo not drawn), the Potency entry in assay [1], in assay [2] and in assay [5] was “inactive” throughout.
As to `Nc1nc(-c2ccccc2)c(Br)c(=O)[nH]1`, the Potency result in assay [1], in assay [2], in [5] and in [4] was “inactive” throughout.
With `Cc1cc(C)cc(OCC2CNC(=O)O2)c1` (stereo not drawn), the Potency result in assay [1], in assay [2], in assay [5] and in [4] was “inactive” each time.
On to `CC(=O)Nc1ccc(OC(=O)c2ccccc2OC(C)=O)cc1`, for which the Potency entry in assay [1], in [2], in [5] and in assay [4] was “inactive” each time.
Take `CCCCCCCCCCCCCCCC(=O)O`: the Potency result in assay [1] and in [2] was “inactive” in each case. Also, the outcome in assay [10], in assay [11], in [12], in assay [8] and in assay [9] was inactive.
In the case of `O[C@@H](c1cc(C(F)(F)F)nc2c(C(F)(F)F)cccc12)[C@H]1CCCCN1`, the Potency in assay [1] and in [2] was 7.5 µM (active) each time. The Potency result in assay [5] and in [4] was “inactive” in each case.
